{"source": "PubChem BioAssay AID2283125", "about": "(EPA ToxCast)", "molecular_target": "Tyrosine-protein kinase ABL1 (Homo sapiens) (UniProt P00519)", "sequence (P00519 whole entry, looked up)": "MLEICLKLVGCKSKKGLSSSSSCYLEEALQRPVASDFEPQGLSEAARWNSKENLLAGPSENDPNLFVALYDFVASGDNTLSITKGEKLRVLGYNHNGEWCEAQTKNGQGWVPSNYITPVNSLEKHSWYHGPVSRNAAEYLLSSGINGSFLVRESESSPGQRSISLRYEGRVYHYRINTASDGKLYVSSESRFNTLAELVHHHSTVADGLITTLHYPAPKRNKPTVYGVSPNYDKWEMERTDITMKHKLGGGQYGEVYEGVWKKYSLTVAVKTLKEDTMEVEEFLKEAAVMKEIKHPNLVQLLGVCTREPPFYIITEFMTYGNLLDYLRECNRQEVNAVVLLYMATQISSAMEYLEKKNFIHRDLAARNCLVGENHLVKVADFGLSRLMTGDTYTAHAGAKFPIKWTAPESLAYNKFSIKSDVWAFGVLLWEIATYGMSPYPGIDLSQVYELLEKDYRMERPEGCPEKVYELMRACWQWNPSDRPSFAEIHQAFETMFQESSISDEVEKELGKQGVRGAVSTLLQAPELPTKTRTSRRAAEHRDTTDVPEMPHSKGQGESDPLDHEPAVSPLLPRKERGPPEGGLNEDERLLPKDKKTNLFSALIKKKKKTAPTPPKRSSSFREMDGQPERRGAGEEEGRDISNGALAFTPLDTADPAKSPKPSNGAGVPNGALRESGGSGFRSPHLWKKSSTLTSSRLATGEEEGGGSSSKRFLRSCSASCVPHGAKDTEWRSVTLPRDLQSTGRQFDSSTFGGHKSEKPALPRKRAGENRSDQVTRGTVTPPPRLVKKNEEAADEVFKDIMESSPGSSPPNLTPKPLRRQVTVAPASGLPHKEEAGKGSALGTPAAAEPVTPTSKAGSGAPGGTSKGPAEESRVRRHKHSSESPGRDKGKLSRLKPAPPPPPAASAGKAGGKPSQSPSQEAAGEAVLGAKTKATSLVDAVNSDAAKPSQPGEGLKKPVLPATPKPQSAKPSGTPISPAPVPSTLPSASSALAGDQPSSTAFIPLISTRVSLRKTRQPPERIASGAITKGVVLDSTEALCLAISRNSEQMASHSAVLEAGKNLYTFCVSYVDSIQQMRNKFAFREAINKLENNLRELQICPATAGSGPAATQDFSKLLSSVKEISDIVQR", "test": "NVS_ENZ_hAbl: NovaScreen (NVS) Enzymatic Assay for human ABL proto-oncogene 1, non-receptor tyrosine kinase", "experimental": "NVS_ENZ_hAbl is a biochemical, single-readout assay that uses extracted gene-proteins in a cell-free assay. Measurements were taken 1 hour after chemical dosing in a 96-well plate.NVS_ENZ_hAbl is one of one assay component(s) measured or calculated from the NVS_ENZ_hAbl assay. It is designed to make measurements of enzyme activity, a form of enzyme reporter, as detected with fluorescence intensity signals by Fluorescence and electrophoretic mobility shift technology.Data from the assay component NVS_ENZ_hAbl was analyzed into 1 assay endpoint. This assay endpoint, NVS_ENZ_hAbl, was analyzed in the positive analysis fitting direction relative to DMSO as the negative control and baseline of activity. Using a type of enzyme reporter, loss-of-signal activity can be used to understand changes in the enzymatic activity as they relate to the gene ABL1. Furthermore, this assay endpoint can be referred to as a primary readout, because this assay has produced multiple assay endpoints where this one serves a enzymatic activity function. To generalize the intended target to other relatable targets, this assay endpoint is annotated to the kinase intended target family, where the subfamily is non-receptor tyrosine kinase. […]", "note": "Inconclusive results are not listed. Activity calls are given as the source filed them. How the source made its calls: active means hit-call score of the fitted dose curve at least 0.9, where 1 is the maximum; inconclusive means response in the unintended direction; inactive means score below 0.9.", "data": [{"smiles": "O=C(Nc1ccc([N+](=O)[O-])cc1Cl)c1cc(Cl)ccc1O", "values": [{"measurement": "outcome", "result": "inactive"}]}, {"smiles": "c1ccc2[nH]c(-c3cscn3)nc2c1", "values": [{"measurement": "outcome", "result": "inactive"}]}]}
